In PubChem BioAssay:
Activity calls are given as the source filed them.

Tests used:
[1] = small molecules captured by biotinylated probe aFSTL3 – biochemical, small-molecule microarray, fluorescence 635/667, stem cell growth factor project, primary screen (AID 1064); details: higher = more signal;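 also: measures binding of the biotinylated anti-FSTL3 antibody to printed compounds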
[2] = binders from COS7 lysate, DM2A8 probe, primary screen, torsin A project, cell lysate, small-molecule microarray, fluorescence 635/667 (AID 1065); details: higher = more signal, COS7 lysate expressing mutant human TOR1A
[3] = small molecules captured by biotinylated probe aFGF2 – biochemical, small-molecule microarray, fluorescence 635/667, stem cell growth factor project, primary screen (AID 1067); details: higher = more signal;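 also: measures binding of biotinylated aFGF2 protein to printed compounds on slides; z-score merges feature fluorescence and signal-to-noise across triplicate slides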
[4] = small molecules captured by biotinylated probe aFGF10 – biochemical, small-molecule microarray, fluorescence 635/667, stem cell growth factor project, primary screen (AID 1071); details: higher = more signal;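 also: score merges 667 nm spot intensity and signal to noise from triplicate slides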
[5] = biological target: Neurogenic locus notch homolog protein 2 (Homo sapiens) (UniProt Q04721); test: small molecules binding Notch2 protein – biochemical, small-molecule microarray, 635 nm fluorescence, stem cell growth factors, primary screen (AID 1073); details: higher = more signal
Sequence of Neurogenic locus notch homolog protein 2 (Homo sapiens) (Q04721 whole entry, looked up, canonical isoform): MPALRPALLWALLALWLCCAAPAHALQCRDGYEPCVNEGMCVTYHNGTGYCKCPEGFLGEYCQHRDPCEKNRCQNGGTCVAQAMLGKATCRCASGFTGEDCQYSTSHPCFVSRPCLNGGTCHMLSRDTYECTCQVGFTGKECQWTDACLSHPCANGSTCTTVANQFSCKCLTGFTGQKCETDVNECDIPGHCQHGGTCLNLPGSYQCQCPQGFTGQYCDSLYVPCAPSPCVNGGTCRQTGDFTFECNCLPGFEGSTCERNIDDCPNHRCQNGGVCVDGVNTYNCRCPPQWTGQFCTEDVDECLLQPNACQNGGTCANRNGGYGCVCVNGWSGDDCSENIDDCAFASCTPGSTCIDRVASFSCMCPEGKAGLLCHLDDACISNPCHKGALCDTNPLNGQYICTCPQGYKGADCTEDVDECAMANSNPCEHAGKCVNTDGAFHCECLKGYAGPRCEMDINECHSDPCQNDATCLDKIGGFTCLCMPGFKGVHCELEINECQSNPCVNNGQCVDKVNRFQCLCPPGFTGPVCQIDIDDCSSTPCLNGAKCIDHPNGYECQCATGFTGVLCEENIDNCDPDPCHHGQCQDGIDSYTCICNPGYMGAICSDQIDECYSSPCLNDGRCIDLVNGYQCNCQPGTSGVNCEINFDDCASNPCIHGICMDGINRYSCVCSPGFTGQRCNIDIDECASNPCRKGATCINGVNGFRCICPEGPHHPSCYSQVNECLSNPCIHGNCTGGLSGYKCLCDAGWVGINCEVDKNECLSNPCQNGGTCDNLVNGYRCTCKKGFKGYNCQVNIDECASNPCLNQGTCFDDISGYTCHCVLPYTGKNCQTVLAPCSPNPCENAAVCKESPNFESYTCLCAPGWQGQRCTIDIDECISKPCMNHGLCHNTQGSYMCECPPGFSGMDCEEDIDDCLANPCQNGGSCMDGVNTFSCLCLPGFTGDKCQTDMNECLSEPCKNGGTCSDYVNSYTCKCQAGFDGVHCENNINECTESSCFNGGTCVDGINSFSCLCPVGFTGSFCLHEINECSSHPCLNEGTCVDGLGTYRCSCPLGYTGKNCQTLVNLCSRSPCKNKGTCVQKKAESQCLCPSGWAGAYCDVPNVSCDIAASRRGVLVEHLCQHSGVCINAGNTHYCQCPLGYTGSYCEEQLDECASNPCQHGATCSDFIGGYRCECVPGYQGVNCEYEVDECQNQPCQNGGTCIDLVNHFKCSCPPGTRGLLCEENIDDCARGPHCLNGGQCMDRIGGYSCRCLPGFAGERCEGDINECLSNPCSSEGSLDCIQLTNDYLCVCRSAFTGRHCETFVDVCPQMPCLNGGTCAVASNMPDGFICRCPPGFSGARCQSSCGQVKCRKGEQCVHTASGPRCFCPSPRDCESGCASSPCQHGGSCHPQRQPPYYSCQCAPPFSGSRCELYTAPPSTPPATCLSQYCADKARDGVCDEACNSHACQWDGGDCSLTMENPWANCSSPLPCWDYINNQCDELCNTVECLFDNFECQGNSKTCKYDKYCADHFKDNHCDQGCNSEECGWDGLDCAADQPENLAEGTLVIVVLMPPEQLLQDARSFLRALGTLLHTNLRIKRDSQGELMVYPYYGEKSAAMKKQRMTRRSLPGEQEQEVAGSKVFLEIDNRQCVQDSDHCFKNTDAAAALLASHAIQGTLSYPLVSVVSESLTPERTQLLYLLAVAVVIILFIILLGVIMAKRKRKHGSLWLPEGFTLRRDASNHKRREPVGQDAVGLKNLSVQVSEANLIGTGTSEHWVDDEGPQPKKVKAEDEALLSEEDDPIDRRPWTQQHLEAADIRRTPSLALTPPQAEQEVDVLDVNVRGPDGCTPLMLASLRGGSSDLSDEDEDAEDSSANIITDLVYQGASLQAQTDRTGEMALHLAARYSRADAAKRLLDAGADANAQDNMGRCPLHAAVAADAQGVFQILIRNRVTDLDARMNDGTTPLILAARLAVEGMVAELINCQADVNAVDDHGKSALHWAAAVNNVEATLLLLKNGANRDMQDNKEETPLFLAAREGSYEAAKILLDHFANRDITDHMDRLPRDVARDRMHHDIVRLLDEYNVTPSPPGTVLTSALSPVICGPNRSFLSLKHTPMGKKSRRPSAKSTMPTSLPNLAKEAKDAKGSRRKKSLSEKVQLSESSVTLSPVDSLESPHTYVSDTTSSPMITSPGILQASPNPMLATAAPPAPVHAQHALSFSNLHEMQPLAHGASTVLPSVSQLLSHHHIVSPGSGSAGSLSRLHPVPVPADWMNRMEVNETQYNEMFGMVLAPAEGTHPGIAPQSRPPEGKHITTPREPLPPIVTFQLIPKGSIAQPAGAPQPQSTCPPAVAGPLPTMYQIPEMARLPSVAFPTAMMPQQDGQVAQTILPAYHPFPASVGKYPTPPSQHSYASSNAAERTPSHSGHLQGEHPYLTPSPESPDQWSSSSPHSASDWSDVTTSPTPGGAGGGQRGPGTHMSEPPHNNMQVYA

[6] = biological target: Pro-neuregulin-1, membrane-bound isoform (Homo sapiens) (UniProt Q02297); test: small molecules binding neuregulin-1 protein – biochemical, small-molecule microarray, fluorescence 635/667, psychiatric disease protein project, primary screen (AID 1075); details: NRG1 binding, 635 nm fluorescence, higher = more signal;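 also: score combines 667 nm spot fluorescence with signal to noise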
[7] = system: Neuregulin-1 EGF-like domain; test: small molecules binding NRG1 EGF domain – biochemical, small-molecule microarray, 635 nm fluorescence, primary screen (AID 1081); details: higher = more signal;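 also: binding of the protein to compounds printed on small-molecule microarray slides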
[8] = FRG1 expression reporter modulators in myotubes – cell-based, C2C12 myotubes, firefly/Renilla luciferase, luminescence, FRG1 inhibition for FSHD, primary screen (AID 1084); details: FRG1 promoter luciferase, higher = more signal, called active from +8 up or from −8 down
[9] = small molecules captured by biotinylated probe aFST – biochemical, small-molecule microarray, fluorescence 635/667, stem cell growth factor project, primary screen (AID 1086); details: higher = more signal;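 also: score merges 667 nm fluorescence with signal-to-noise of each printed compound spot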
[10] = binders of probe aHhip on microarray, primary screen, stem cell growth factor project, biochemical, small-molecule microarray, fluorescence 635/667 (AID 1087); details: higher = more signal;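 also: score merges spot fluorescence at 667nm with spot signal to noise ratio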
[11] = system: PRMT1 (protein arginine N-methyltransferase 1); test: small molecules binding arginine methyltransferase PRMT1 – biochemical, small-molecule microarray, 635 nm fluorescence, primary screen (AID 1088); details: higher = more signal;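 also: binding of Prmt1 protein to compounds spotted on small-molecule microarray slides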
[12] = growth effects on S. cerevisiae YJM789 – YJM789 clinical isolate, OD600, 24 h, basal, primary screen (AID 1089); details: higher = more signal, called active from +8 up or from −8 down;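 also: growth of clinical yeast isolate S. cerevisiae YJM 789 seeded 1000 cells per well; test concentration not given here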
[13] = S. pombe growth modifiers, basal conditions – strain 972, OD600, 24 h, no modulator, primary screen (AID 1090);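 also: basal condition with compound alone and no growth modifier present; test concentration not given here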; details: S. pombe 972 growth, higher = more signal, called active from +8 up or from −8 down
[14] = budding yeast growth modifiers under rapamycin – strain BY4716, OD600, 96 h, primary screen (AID 1091); also: test concentration not given here; details: S. cerevisiae BY4716 + rapamycin, higher = more signal, called active from +8 up or from −8 down
[15] = biological target: Torsin-1A-interacting protein 2 (Homo sapiens) (UniProt Q8NFQ8); test: small molecules binding lysate-expressed LULL1 – cell lysate, human LULL1 lysate, 635/667 nm fluorescence, primary screen (AID 1092); details: small-molecule microarray, hLULL1 lysate binding, 635 nm fluorescence; higher = more signal;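 also: probe is lysate of COS7 cells overexpressing human LULL1; score merges per-feature 667 nm fluorescence with signal-to-noise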
[16] = optical density change of DRC41 E. coli – strain DRC41, OD650, 24 h, E. coli filamentation project, primary screen (AID 1093);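 also: MC1000 strain lacking acrAB efflux and sulA so SOS filamentation is blocked; test concentration not given here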; details: E. coli DRC41 growth, higher = more signal, called active from +8 up or from −8 down
[17] = probe aLefty2 binding to arrayed compounds – biochemical, biotinylated probe, 635/667 nm fluorescence, primary screen (AID 1094); details: small-molecule microarray, higher = more signal;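 also: score merges spot fluorescence near 667 nm with spot signal-to-noise ratio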
[18] = system: Noggin (protein binding on small-molecule microarray); test: small molecules binding Noggin protein – biochemical, 635/667 nm fluorescence, primary screen (AID 1095); details: 635 nm fluorescence, higher = more signal;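 also: score merges 667 nm feature fluorescence with signal to noise over triplicate slides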
[19] = biological target: Neurogenic locus notch homolog protein 3 (Homo sapiens) (UniProt Q9UM47); test: small molecules binding NOTCH3 protein – biochemical, 635/667 nm fluorescence, primary screen (AID 1096); details: small-molecule microarray, 635 nm fluorescence, higher = more signal
Sequence of Neurogenic locus notch homolog protein 3 (Homo sapiens) (Q9UM47 whole entry, looked up): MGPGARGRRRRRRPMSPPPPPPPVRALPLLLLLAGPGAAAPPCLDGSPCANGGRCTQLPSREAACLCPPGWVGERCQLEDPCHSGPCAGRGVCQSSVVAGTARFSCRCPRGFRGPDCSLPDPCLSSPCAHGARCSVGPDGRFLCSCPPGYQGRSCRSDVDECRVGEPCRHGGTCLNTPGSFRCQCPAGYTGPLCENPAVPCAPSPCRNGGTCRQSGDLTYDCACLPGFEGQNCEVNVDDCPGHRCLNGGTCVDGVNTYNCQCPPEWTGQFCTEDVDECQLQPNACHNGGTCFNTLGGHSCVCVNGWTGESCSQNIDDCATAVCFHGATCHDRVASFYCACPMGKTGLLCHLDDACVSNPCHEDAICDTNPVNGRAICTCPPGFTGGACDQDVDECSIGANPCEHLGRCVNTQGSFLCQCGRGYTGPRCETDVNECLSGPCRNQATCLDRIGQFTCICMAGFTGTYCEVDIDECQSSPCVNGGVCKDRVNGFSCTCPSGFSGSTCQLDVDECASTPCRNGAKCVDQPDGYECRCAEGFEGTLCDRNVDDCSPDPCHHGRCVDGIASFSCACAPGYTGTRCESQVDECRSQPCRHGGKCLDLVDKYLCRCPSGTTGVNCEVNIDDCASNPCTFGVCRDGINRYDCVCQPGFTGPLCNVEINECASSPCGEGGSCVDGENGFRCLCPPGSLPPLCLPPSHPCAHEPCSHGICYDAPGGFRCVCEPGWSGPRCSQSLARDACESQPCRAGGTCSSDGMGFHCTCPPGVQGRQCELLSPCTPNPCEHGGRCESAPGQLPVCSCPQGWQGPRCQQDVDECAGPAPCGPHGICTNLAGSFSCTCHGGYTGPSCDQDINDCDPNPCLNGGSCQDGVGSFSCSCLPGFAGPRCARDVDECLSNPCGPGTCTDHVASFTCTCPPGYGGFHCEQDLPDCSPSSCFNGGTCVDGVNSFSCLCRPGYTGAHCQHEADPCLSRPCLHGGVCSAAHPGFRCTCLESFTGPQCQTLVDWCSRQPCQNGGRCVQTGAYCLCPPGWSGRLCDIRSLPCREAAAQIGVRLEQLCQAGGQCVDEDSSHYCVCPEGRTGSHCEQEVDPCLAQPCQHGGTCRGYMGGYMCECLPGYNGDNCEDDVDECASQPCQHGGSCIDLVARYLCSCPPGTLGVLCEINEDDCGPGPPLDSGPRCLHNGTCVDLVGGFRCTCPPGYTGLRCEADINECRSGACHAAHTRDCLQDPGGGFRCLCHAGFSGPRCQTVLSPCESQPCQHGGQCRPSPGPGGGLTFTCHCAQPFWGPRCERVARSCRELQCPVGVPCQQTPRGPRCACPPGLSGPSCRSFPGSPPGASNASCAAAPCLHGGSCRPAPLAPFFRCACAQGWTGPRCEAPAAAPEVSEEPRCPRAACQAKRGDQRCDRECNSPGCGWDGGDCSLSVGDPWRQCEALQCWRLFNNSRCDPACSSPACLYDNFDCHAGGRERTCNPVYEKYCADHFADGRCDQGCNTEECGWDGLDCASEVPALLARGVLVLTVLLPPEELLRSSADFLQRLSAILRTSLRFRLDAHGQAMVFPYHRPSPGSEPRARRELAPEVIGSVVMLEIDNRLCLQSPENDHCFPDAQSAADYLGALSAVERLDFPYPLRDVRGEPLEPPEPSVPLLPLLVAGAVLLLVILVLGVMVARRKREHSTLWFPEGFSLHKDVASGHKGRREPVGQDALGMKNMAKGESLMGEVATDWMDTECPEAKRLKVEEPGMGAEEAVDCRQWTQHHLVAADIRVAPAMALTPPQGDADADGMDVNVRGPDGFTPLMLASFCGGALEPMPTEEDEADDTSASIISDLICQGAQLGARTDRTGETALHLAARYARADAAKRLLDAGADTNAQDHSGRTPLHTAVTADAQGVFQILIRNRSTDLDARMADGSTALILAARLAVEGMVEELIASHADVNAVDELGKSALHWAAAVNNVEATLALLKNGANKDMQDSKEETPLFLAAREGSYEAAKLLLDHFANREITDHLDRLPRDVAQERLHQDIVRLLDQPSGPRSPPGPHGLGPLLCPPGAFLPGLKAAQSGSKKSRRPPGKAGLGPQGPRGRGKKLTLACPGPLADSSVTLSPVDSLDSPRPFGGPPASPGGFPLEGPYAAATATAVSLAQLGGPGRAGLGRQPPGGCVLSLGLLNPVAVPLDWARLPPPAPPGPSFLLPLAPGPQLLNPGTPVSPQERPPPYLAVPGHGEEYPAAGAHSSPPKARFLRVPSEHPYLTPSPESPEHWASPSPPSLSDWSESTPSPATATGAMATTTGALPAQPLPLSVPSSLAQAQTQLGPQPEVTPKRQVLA

[20] = probe aEGFR binding to arrayed compounds – biochemical, biotinylated probe, 635/667 nm fluorescence, primary screen (AID 1097); details: small-molecule microarray, higher = more signal;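 also: probe is a biotinylated anti-EGFR antibody binding compounds printed on slides; score combines fluorescence near 667 nm and signal to noise of each spot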

CCOC(=O)C[C@H]1[C@H](OC(=O)c2cc3ccccc3oc2=O)[C@@H](NC(=O)Cc2ccc(OC)cc2)c2cc(OCCCO)ccc2N1C(=O)c1ccccc1
composite z-score [1]: -0.356 | composite z-score [2]: 0.41 | composite z-score [3]: -0.076 | composite z-score [4]: 0.379 | composite z-score [5]: 0.359 | composite z-score [6]: 0.199 | composite z-score [7]: 0.385 | z-score [8]: 1.57 (inactive) | composite z-score [9]: 0.164 | composite z-score [10]: -0.199 | composite z-score [11]: 0.242 | z-score [12]: -0.0987 (inactive) | z-score [13]: -0.507 (inactive) | z-score [14]: 0.279 (inactive) | composite z-score [15]: 1.08 | z-score [16]: 0.201 (inactive) | composite z-score [17]: -0.139 | composite z-score [18]: 0.558 | composite z-score [19]: 0.0769 | composite z-score [20]: -0.0174

CC1CC/C=C\[C@H]2OC34C=CCN(C(C)(C)C)C(=O)[C@H]3N(CCCCCCO)C(=O)[C@@H]4C2C(=O)O1 (stereo not given in full)
composite z-score [1]: 0.237 | composite z-score [2]: -0.153 | composite z-score [3]: -0.149 | composite z-score [4]: 0.0097 | composite z-score [5]: -0.945 | composite z-score [6]: 0.866 | composite z-score [7]: 1.13 | z-score [8]: -1.09 (inactive) | composite z-score [9]: -0.222 | composite z-score [10]: -0.0994 | composite z-score [11]: -0.005 | z-score [12]: -0.242 (inactive) | z-score [13]: -0.357 (inactive) | z-score [14]: -0.19 (inactive) | composite z-score [15]: 1.4 | z-score [16]: -0.31 (inactive) | composite z-score [17]: -0.183 | composite z-score [18]: -0.597 | composite z-score [19]: 0.0452 | composite z-score [20]: -0.371

COC(=O)[C@@]1(Cc2ccc(OC)cc2)[C@H]2c3cc(C(=O)N4CCCC4)n(Cc4ccsc4Br)c3C[C@H]2CN1C(=O)c1ccccc1
composite z-score [1]: 0.588 | composite z-score [2]: -0.594 | composite z-score [3]: -0.1 | composite z-score [4]: 0.188 | composite z-score [5]: 1.6 | composite z-score [6]: 1.68 | composite z-score [7]: 1.08 | z-score [8]: 3.4 (inactive) | composite z-score [9]: 1.37 | composite z-score [10]: -0.367 | composite z-score [11]: -0.356 | z-score [12]: -0.168 (inactive) | z-score [13]: 0.0021 (inactive) | z-score [14]: -0.887 (inactive) | composite z-score [15]: 2.91 | z-score [16]: -0.29 (inactive) | composite z-score [17]: 0.498 | composite z-score [18]: -0.0969 | composite z-score [19]: 0.855 | composite z-score [20]: 0.122

CN(C)CCCNC(=O)[C@@]1(C)c2ccccc2C(=O)N(Cc2cc(F)cc(C(F)(F)F)c2)[C@H]1c1ccc(CO)cc1
composite z-score [1]: -0.0117 | composite z-score [2]: -0.224 | composite z-score [3]: -0.144 | composite z-score [4]: -0.681 | composite z-score [5]: -1.23 | composite z-score [6]: 1.05 | composite z-score [7]: -0.164 | z-score [8]: -0.712 (inactive) | composite z-score [9]: -0.641 | composite z-score [10]: -0.132 | composite z-score [11]: 0.936 | z-score [12]: -1.46 (inactive) | z-score [13]: -2.05 (inactive) | z-score [14]: -2.02 (inactive) | composite z-score [15]: 3.12 | z-score [16]: 0.0544 (inactive) | composite z-score [17]: -0.203 | composite z-score [18]: -0.986 | composite z-score [19]: -0.604 | composite z-score [20]: -0.237

[N-]=[N+]=Nc1ccccc1C[C@]1(C(=O)NCC(O)CO)N=C(c2ccc(OCCCO)cc2)O[C@H]1c1ccccc1N=[N+]=[N-] (stereo not given in full)
composite z-score [1]: 0.722 | composite z-score [2]: 0.0264 | composite z-score [3]: 0.056 | composite z-score [4]: 0.33 | composite z-score [5]: 0.379 | composite z-score [6]: 1.45 | composite z-score [7]: 0.753 | z-score [8]: -0.516 (inactive) | composite z-score [9]: 0.375 | composite z-score [10]: -0.0994 | composite z-score [11]: -0.918 | z-score [12]: 0.637 (inactive) | z-score [13]: -0.824 (inactive) | z-score [14]: 0.0558 (inactive) | composite z-score [15]: 2.98 | z-score [16]: 0.774 (inactive) | composite z-score [17]: 0.334 | composite z-score [18]: -0.609 | composite z-score [19]: 0.203 | composite z-score [20]: 0.383

COC(=O)c1c(CC[C@@H](CO)NC(=O)N[C@@H](C)Cn2cc(C3(O)CCCCC3)nn2)oc(C(C)=O)c1C(=O)OC
composite z-score [1]: -0.548 | composite z-score [2]: 1.14 | composite z-score [3]: -0.0512 | composite z-score [4]: 1.01 | composite z-score [5]: 1.25 | composite z-score [6]: 0.518 | composite z-score [7]: 1.3 | z-score [8]: 1.2 (inactive) | composite z-score [9]: 0.817 | composite z-score [10]: -0.184 | composite z-score [11]: 1.54 | z-score [12]: 0.34 (inactive) | z-score [13]: -0.261 (inactive) | z-score [14]: 0.107 (inactive) | composite z-score [15]: 1.16 | z-score [16]: -0.338 (inactive) | composite z-score [17]: 0.0621 | composite z-score [18]: 1.16 | composite z-score [19]: 1.05 | composite z-score [20]: 0.173

COc1ccc([Si](C)(C)[C@@H]2[C@@H](CCO)O[C@]3(C(=O)N(Cc4ccc(N5C(=O)COc6ccccc65)cc4)c4ccccc43)[C@H]2C)cc1
composite z-score [1]: -0.0069 | composite z-score [2]: 0.408 | composite z-score [3]: -0.0474 | composite z-score [4]: 1.24 | composite z-score [5]: 1.18 | composite z-score [6]: 1.01 | composite z-score [7]: 1.17 | z-score [8]: -2.74 (inactive) | composite z-score [9]: 0.288 | composite z-score [10]: 0.0373 | composite z-score [11]: 1.5 | z-score [12]: 3.6 (inactive) | z-score [13]: -0.0953 (inactive) | z-score [14]: 35.7 (active) | composite z-score [15]: 2.44 | z-score [16]: 0.49 (inactive) | composite z-score [17]: -0.0375 | composite z-score [18]: 1.17 | composite z-score [19]: 0.767 | composite z-score [20]: 0.0192

CC(C)C[C@@H]1NC(=O)[C@H]2C[C@@H](C(=O)NCCCCCCN)[C@@H](c3ccc(O)cc3)N2C1=O
composite z-score [1]: 0.839 | composite z-score [2]: 0.252 | composite z-score [3]: -0.0212 | composite z-score [4]: -0.0652 | composite z-score [5]: -0.277 | composite z-score [6]: 0.612 | composite z-score [7]: 1.1 | z-score [8]: -0.811 (inactive) | composite z-score [9]: 0.472 | composite z-score [10]: 0.134 | composite z-score [11]: 1.17 | z-score [12]: -0.582 (inactive) | z-score [13]: -0.464 (inactive) | z-score [14]: -0.283 (inactive) | composite z-score [15]: 2.32 | z-score [16]: -0.11 (inactive) | composite z-score [17]: 0.679 | composite z-score [18]: 0.696 | composite z-score [19]: 0.529 | composite z-score [20]: 0.125

CCCCCC1=C2CNC(CCC)(C(=O)OC)C=C2C(C)C1=O (stereo not given)
composite z-score [1]: 0.327 | composite z-score [2]: 0.0422 | composite z-score [3]: -0.0074 | composite z-score [4]: 0.159 | composite z-score [5]: 1.14 | composite z-score [6]: 0.92 | composite z-score [7]: 0.993 | z-score [8]: 0.488 (inactive) | composite z-score [9]: 0.21 | composite z-score [10]: 1.96 | composite z-score [11]: -0.523 | z-score [12]: 0.0131 (inactive) | z-score [13]: 0.277 (inactive) | z-score [14]: 0.573 (inactive) | composite z-score [15]: 2.13 | z-score [16]: -0.48 (inactive) | composite z-score [17]: 0.0943 | composite z-score [18]: -0.236 | composite z-score [19]: 0.358 | composite z-score [20]: 0.189

Cc1ccc(S[C@]2(C(=O)NCCN3CCOCC3)CC(=O)N(Cc3ccccc3)[C@@H]2c2ccc(CO)cc2I)cc1
composite z-score [1]: 1.09 | composite z-score [2]: -0.883 | composite z-score [3]: -0.0564 | composite z-score [4]: -0.165 | composite z-score [5]: -1.51 | composite z-score [6]: 0.742 | composite z-score [7]: 1.49 | z-score [8]: -0.456 (inactive) | composite z-score [9]: -0.39 | composite z-score [10]: -0.0645 | composite z-score [11]: 0.01 | z-score [12]: -0.605 (inactive) | z-score [13]: -3 (inactive) | z-score [14]: 0.576 (inactive) | composite z-score [15]: 2.07 | z-score [16]: -1.17 (inactive) | composite z-score [17]: 0.0769 | composite z-score [18]: -1.57 | composite z-score [19]: -0.791 | composite z-score [20]: -0.378
